Experimental data from PubChem BioAssay AID588742 (Southern Research Specialized Biocontainment Screening …, 2011).
Among all 1,800 compounds or so, about 410 (23%) were called active. How the calls were made is not given here. These entries were drawn from the full list. Results with a measured potency or affinity are listed apart.

assay: viability of Vero cells under compound – cytotoxicity control for flavivirus capping enzyme inhibitors (AID 588742); settings: cytotoxicity counter-screen; series mostly up to 40 µM

Row | SMILES | outcome
1 | CCc1ccc(N(C(=O)c2csnn2)C(C(=O)NC(C)(C)CC)c2cccnc2)cc1 (configuration not stated) | inactive
2 | O=C1OC(c2ccccc2)/C(=C(/O)c2ccc(Cl)cc2)C1=O (configuration not stated) | inactive
3 | CC(C)c1noc2ncc(C(=O)c3cc(Cl)cc(Cl)c3O)cc12 | inactive
4 | CCCCn1c(=O)nc2n(-c3ccccc3)c3ccccc3cc-2c1=O | inactive
5 | O=C1c2ccccc2C(=O)c2c(/C=C/N3CCCCC3)ccnc21 | inactive
6 | O=c1ccc2c(-c3ccccc3S(=O)(=O)O)c3ccc(O)c(O)c3oc-2c1O | inactive
7 | O=S(=O)(Nc1c(O)ccc2ccccc12)c1ccccc1 | inactive
8 | Cc1ccc(S(=O)(=O)NN2C(=O)/C(=C/c3ccc(C(=O)O)cc3)SC2=S)cc1 | inactive
9 | N#CC1=C(N)N(c2ccccc2)C2=C(C(=O)CCC2)C1c1ccsc1 (configuration not stated) | inactive
10 | C=CCn1c(SCC(=O)c2ccccc2)nnc1-c1ccc2c(c1)OCO2 | inactive
11 | N#C/C(=C\c1cccs1)C(=O)c1ccccc1 | inactive
12 | CC(=O)OCC1=C(C(=O)O)N2C(=O)C(NC(=O)CCn3nc(C(F)(F)F)c(Br)c3C3CC3)C2SC1 (configuration not stated) | inactive
13 | COc1ccc(N2CCN(C(=O)CCC(=O)N3Cc4ccccc4Oc4ncccc43)CC2)cc1 | inactive
14 | CN1C(C(=O)NCc2cccs2)=CC(c2ccc(F)cc2)=NS1(=O)=O | inactive
15 | O=C(O)C(c1ccccc1)N1C(=O)/C(=C/c2cccs2)SC1=S (configuration not stated) | inactive
16 | Nc1ccc(S(=O)(=O)Nc2nccs2)cc1N=Nc1ccccc1[N+](=O)[O-] | inactive
17 | CCOC(=O)c1cc(-c2ccco2)nc2c1c(C)nn2CCC#N | inactive
18 | COc1cc(C(C2C(=O)CC(C)(C)CC2=O)C2C(=O)CC(C)(C)CC2=O)ccc1O | inactive
19 | COc1cccc(/C=C2\SC(=S)N(NS(=O)(=O)c3ccccc3)C2=O)c1OC | inactive
20 | CN(C)c1ccc(C=Nc2ccc(N(C)C)cc2)cc1 | inactive
21 | O=C1NC(=S)N/C1=C/C=C/c1ccccc1 | inactive

Row | SMILES | outcome
22 | CCCC(C(=O)O)N1C(=O)/C(=C2\C(=O)N(C)c3ccccc32)SC1=S (configuration not stated) | inactive
23 | CCN1/C(=C2\C(=O)N(C)C(=S)N2C)C=Cc2cc(OC)ccc21 | inactive
24 | O=C(O)CN1C(=O)/C(=C\c2cccc(OCc3ccc(Cl)cc3Cl)c2)SC1=S | inactive
25 | O=C(CNC(=O)N1CC(=O)Nc2ccccc21)Nc1cccc(F)c1 | inactive
26 | O=C(O)c1[nH]c2ccccc2c1C(c1ccccc1)c1c(C(=O)O)[nH]c2ccccc12 | inactive
27 | Cc1ccc(/C=C2\S/C(=N/S(=O)(=O)c3cccs3)NC2=O)cc1 | inactive
28 | CC(C)(C)c1ccc(S(=O)(=O)/N=C2\C=C(NS(=O)(=O)c3ccccc3)C(=O)c3ccccc32)cc1 | inactive
29 | O=C(O)c1ccc(Nc2nc3ccccc3nc2NS(=O)(=O)c2ccc(F)cc2)cc1 | inactive
30 | O=C(O)c1ccc(NS(=O)(=O)c2ccc3c(c2)C(=O)c2cc(S(=O)(=O)Nc4ccc(C(=O)O)cc4)ccc2-3)cc1 | inactive
31 | O=C(O)c1ccc(NC2=C/C(=N/S(=O)(=O)c3cccs3)c3ccccc3C2=O)cc1 | inactive
32 | Cc1ccc(S(=O)(=O)/N=C2\C=C(NS(=O)(=O)c3ccc(C)cc3)C(=O)c3ccccc32)cc1 | inactive
33 | Cc1ccc(N2C(N)=C(C#N)C(c3cccnc3)C3=C2CCCC3=O)cc1 (configuration not stated) | inactive
34 | C=CCOc1cccc(C2C(C(=O)c3cc4ccccc4o3)=C(O)C(=O)N2c2cc(C)on2)c1 (configuration not stated) | inactive
35 | CCOc1ccc(NS(=O)(=O)c2ccc(Cl)c(N=Nc3c(O)[nH]c(=S)[nH]c3=O)c2)cc1Br | inactive
36 | C/C(=N\Nc1cccc(C(=O)O)c1)c1ccc2c(c1)Nc1ccccc1S2 | inactive
37 | CC(N=Cc1cccc(O)c1O)c1ccccc1 (configuration not stated) | inactive
38 | CSc1ccc(C(c2c(C(=O)O)[nH]c3ccccc23)c2c(C(=O)O)[nH]c3ccccc23)cc1 | inactive
39 | CN(C(=S)Nc1ccc(SC(F)F)cc1)c1ccc(O)cc1 | inactive
40 | CC(C)c1nc(SCC(=O)N2CCCC2)c2ccccc2n1 | inactive
41 | CC(=O)OCC1=C(C(=O)O)N2C(=O)C(NC(=O)c3ccc(COc4c(C)cccc4Cl)o3)C2SC1 (configuration not stated) | inactive
42 | Cc1ccc([C@@H]2CC=C(C(=O)O)[C@H](c3ccc(Br)cc3)N2S(=O)(=O)c2ccc(C)cc2)cc1 | inactive

Row | SMILES | outcome
43 | CC1=C/C(=C(/c2cc(C)c(O)c(Br)c2)c2ccccc2S(=O)(=O)O)C=C(Br)C1=O | inactive
44 | COc1cc(/C=C2\SC(=S)N(C(C(=O)O)c3ccccc3)C2=O)cc(OC)c1OC (configuration not stated) | inactive
45 | C[N+](C)(CCOc1ccccc1)Cc1ccccc1 (tested in a mixture with another compound) | inactive
46 | O=C(CSc1nc2scc(-c3ccco3)c2c(=O)n1-c1ccccc1)NCC1CCCO1 (configuration not stated) | inactive
47 | CC(C)(C)C1CCc2c(sc(NC(=O)C3CC=CCC3C(=O)O)c2C#N)C1 (configuration not stated) | inactive
48 | O=C(NC(NC(=S)Nc1ccccc1C(=O)O)C(Cl)(Cl)Cl)c1ccccc1 (configuration not stated) | inactive
49 | C=CCOc1ccc(C(c2c(C(=O)O)[nH]c3ccccc23)c2c(C(=O)O)[nH]c3ccccc23)cc1 | inactive
50 | COc1cccc(C=Nc2cc(C(C)C)c(O)cc2C)c1O | inactive
51 | O=C(O)COc1ccccc1/C=N/NC(=O)c1cc(-c2ccc(Cl)cc2)nc2ccccc12 | inactive
52 | Cc1c(Cl)cccc1NS(=O)(=O)c1ccc2c(c1)C1C=CCC1C(c1ccc(C(=O)O)cc1)N2 (configuration not stated) | inactive
53 | CCOc1ccc(N(C)C(=O)CCc2nnc3ccc(N4CCCC4)nn23)cc1 | inactive
54 | Cn1c(SCC(=O)N2CCCCC2)nc2cccnc21 | inactive
55 | O=C1NC2=C(C(=O)CCC2)C(c2ccccc2[N+](=O)[O-])N1 (configuration not stated) | inactive
56 | Nc1sc2c(c1C(=O)NC1CC1)CCCC2 | inactive
57 | O=C(CCCN1C(=O)/C(=C/c2ccco2)SC1=S)Nc1cccc(C(=O)O)c1 | inactive
58 | COc1ccc(N2CCC(CNC(=S)Nc3c(C)cccc3C)C2)cc1 (configuration not stated) | inactive
59 | CC(Cc1cccc(C(F)(F)F)c1)NCCOC(=O)c1ccccc1 (configuration not stated) | inactive
60 | O=C(Cc1cnn(-c2ccccc2)c1)c1ccc(O)c(O)c1O | inactive
61 | Cc1ccc(S(=O)(=O)ON2C(=O)c3ccccc3C2=O)c(C)c1 | inactive
62 | O=c1c(C(c2ccc(O)cc2)c2c(O)nc3n(c2=O)CCCS3)c(O)nc2n1CCCS2 | inactive
